D2 ag-1 – Beta-Arrestin HTS for Positive Allosteric Modulators of the Human D2 Dopamine Receptor: Agonists | D(2) dopamine receptor (Homo sapiens), P14416 | DiscoveRx PathHunter D2 beta-arrestin, luminescence, 90 min; 100% = 57 uM dopamine signal | activation, % (concentration not given with the values) | 360,000 compounds, 0.084% hits | AID 624465, 2012; in the data active = activation above about 40%; inconclusive = between about 15% and that limit
Target sequence (P14416 whole entry, looked up): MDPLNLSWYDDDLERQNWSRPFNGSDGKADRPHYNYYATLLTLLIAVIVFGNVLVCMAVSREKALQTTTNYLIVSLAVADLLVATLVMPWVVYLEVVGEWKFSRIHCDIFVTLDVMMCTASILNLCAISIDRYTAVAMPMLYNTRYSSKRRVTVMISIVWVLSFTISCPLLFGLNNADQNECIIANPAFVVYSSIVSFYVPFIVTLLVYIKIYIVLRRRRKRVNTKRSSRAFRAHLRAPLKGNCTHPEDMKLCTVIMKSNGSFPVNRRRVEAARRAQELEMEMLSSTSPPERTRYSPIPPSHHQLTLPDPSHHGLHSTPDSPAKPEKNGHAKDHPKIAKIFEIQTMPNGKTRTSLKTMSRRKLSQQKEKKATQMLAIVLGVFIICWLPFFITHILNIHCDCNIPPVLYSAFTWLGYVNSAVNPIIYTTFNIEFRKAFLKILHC
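DiscoveRx PathHunter D2 beta-arrestin cells (2,100/well) attached overnight, then compound-stimulated 90 min at 37 C in HBSS/10 mM HEPES/0.1% Tween-20 buffer; beta-galactosidase complementation read by luminescence after 1 h at ambient temperature. Dopamine 57 uM final (EC100) as control.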
D2 PAM-1 – Beta-Arrestin HTS for Positive Allosteric Modulators of the Human D2 Dopamine Receptor: Potentiators; D(2) dopamine receptor (Homo sapiens), P14416; DiscoveRx D2 beta-arrestin cells, luminescence, 90 min; 100% = 57 uM dopamine signal; potentiation, % (no concentration beside the values); 360,000 compounds, 0.23% hits; AID 624464, 2012; in the data active = potentiation above about 50%; inconclusive = mostly about 30% to 49%
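PathHunter beta-arrestin assay in DiscoveRx D2 cells. Compounds were added with an EC20 of dopamine (50 nM final) for 90 min at 37 deg C. Luminescence was read 1 h after detection reagent, with 57 uM dopamine as the EC100 control.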
D2 PAM-2 – HTS Assay for Positive Allosteric Modulators of the Human D2 Dopamine Receptor: Primary Screen for Potentiators; 340,000 compounds, 0.34% hits; potentiation, % at 10 µM; HEK293 T-REx D2, calcium flux, EC20 dopamine potentiation;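 active = potentiation over 3 SD above the plate norm, cut at about 30% in these data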
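Calcium flux readout, no-wash dye, 1 read/s. Inducible HEK293 Trex D2 line, overnight 30 C. Compound alone 180 s (agonist flags), then EC20 dopamine, another 180 s to score potentiation.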
D2 antagonist – HTS Assay for Allosteric Antagonists of the Human D2 Dopamine Receptor: Primary Screen for Antagonists | HEK293 TREx D2 cells, calcium flux, dopamine EC80 | inhibition, % at 10 µM | 340,000 compounds, 2% hits; in the data active = inhibition above about 30%; inactive = below that, where a call was filed
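Dopamine at EC80 is the agonist stimulus; test compounds precede it by 180 s. Calcium flux read kinetically in a force-coupled, inducible HEK293 T-REx D2 cell line.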
D2 ag-2 – HTS Assay for Allosteric Agonists of the Human D2 Dopamine Receptor: Primary Screen for Agonists | AID 485358, 2010 | 340,000 compounds, 0.53% hits | activation, % at 2 µM | D(2) dopamine receptor (Homo sapiens), P14416 | HEK293 T-REx D2 cells, calcium flux agonist mode;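 active = activation over 3 SD above normal in the single-dose calcium agonist read, cut at about 30% in these data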
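Agonism scored from kinetic calcium signal (1 read/sec, 180 s) following compound pin transfer, after a 10 s baseline. Cells: HEK293 Trex line expressing inducible D2 receptor coupled to calcium, dye-loaded after overnight culture at 30 C.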
Hits are given with their value. A selection: hits, their analogues and other compounds. The true share with any hit is near 2.4%.

How did COc1ccc(-c2oc3ccccc3c(=O)c2OC(=O)c2ccc(C)cc2)cc1 do in these assays?
D2 ag-1: inactive; D2 PAM-1: inactive; D2 PAM-2: 31; D2 antagonist: inactive; D2 ag-2: inactive

What do the screens show for `Cc1ccc(CSc2nc(N)cc(=O)[nH]2)cc1`?
D2 ag-1: inactive; D2 PAM-1: inactive; D2 PAM-2: inactive; D2 antagonist: 30.1; D2 ag-2: inactive

What do the screens show for `Cc1cccc(-c2nnc3n(CCc4ccccc4)c(=O)c4ccccc4n23)c1`?
D2 PAM-2: inactive; D2 ag-2: inactive

Results for O=C(Nc1nc2c(s1)CN(Cc1ccccc1)CC2)c1cccc(S(=O)(=O)N2CCc3ccccc32)c1 ?
D2 ag-1: inactive; D2 PAM-1: inactive; D2 PAM-2: inactive; D2 antagonist: 41; D2 ag-2: inactive

What do the screens show for `O=C(CSc1nc2ccccc2n1Cc1cccc(C(F)(F)F)c1)NCc1ccccc1`?
D2 PAM-2: inactive; D2 ag-2: inactive

How did COc1cc(CN2CCN(c3cccc(C)c3C)CC2)cc(OC)c1O do in these assays?
D2 ag-1: inactive; D2 PAM-1: inactive; D2 PAM-2: inactive; D2 antagonist: 42; D2 ag-2: inactive

What do the screens show for `Cc1ccc(C)c(NC(=O)CSc2c3c(nc4ccc(Cl)cc24)CCCC3)c1`?
D2 PAM-2: inactive; D2 ag-2: inactive

What do the screens show for `COC(=O)c1cc(NC(=O)CN2CCOCC2)cc(C(=O)OC)c1`?
D2 ag-1: inactive; D2 PAM-1: inactive; D2 PAM-2: inactive; D2 antagonist: inactive; D2 ag-2: inactive

Results for O=C(CCN1C(=O)c2ccccc2Sc2ncccc21)Nc1ccc(F)cc1 ?
D2 PAM-2: inactive

How did CCOC(=O)C1CCCN(CCC(=O)Nc2c(C(=O)OC)[nH]c3cc(OC)ccc23)C1 (configuration not stated) do in these assays?
D2 ag-1: inactive; D2 PAM-1: inactive; D2 PAM-2: inactive; D2 antagonist: inactive; D2 ag-2: inactive

What do the screens show for `COC(=O)C1=C(C)NC2=C(C1c1ccc(O)cc1)S(=O)(=O)c1ccccc12` (configuration not stated)?
D2 ag-1: inactive; D2 PAM-1: inactive; D2 PAM-2: inactive; D2 antagonist: inactive; D2 ag-2: inactive

How did COc1ccc(OC)c(CN2CCN(CCc3ccccc3)C(CCO)C2)c1 (configuration not stated) do in these assays?
D2 ag-1: inactive; D2 PAM-1: inactive; D2 PAM-2: inactive; D2 antagonist: 45; D2 ag-2: inactive

What do the screens show for `CN(CCc1ccccn1)C1CCCN(S(=O)(=O)c2ccccc2)C1` (configuration not stated)?
D2 ag-1: inactive; D2 PAM-1: inactive; D2 PAM-2: inactive; D2 antagonist: inactive; D2 ag-2: inactive

What do the screens show for `COC(=O)c1sccc1NC(=O)Cc1ccc(Br)cc1`?
D2 ag-1: inactive; D2 PAM-1: inactive; D2 PAM-2: inactive; D2 antagonist: 42.4; D2 ag-2: inactive

Results for COc1cccc2sc3ccc(C#CC4(N)CCCCC4)cc3c(=O)c12 ?
D2 ag-1: inactive; D2 PAM-1: inactive; D2 PAM-2: inactive; D2 antagonist: 31.4; D2 ag-2: inactive

Results for CCN(CC)c1ccc2cc(-c3nnc(-c4ccccc4)o3)c(=O)oc2c1 ?
D2 ag-1: inactive; D2 PAM-1: inactive; D2 PAM-2: inactive; D2 antagonist: 38; D2 ag-2: 116

What do the screens show for `COc1ccc(NC(=O)/C(Cl)=C(/Cl)S(=O)Cc2ccccc2)cn1` (configuration not stated)?
D2 ag-1: inactive; D2 PAM-1: inactive; D2 PAM-2: inactive; D2 antagonist: 32; D2 ag-2: inactive

Results for Cc1ccc(S(=O)(=O)N(C)C)cc1NC(=O)Nc1ccccc1 ?
D2 ag-1: inactive; D2 PAM-1: inactive; D2 PAM-2: inactive; D2 antagonist: 84; D2 ag-2: inactive

Results for COCCN(C(=O)CNC(=O)c1ccco1)C(C(=O)NC1CCCC1)c1ccccc1F (configuration not stated) ?
D2 ag-1: inactive; D2 PAM-1: inactive; D2 PAM-2: inactive; D2 antagonist: inactive; D2 ag-2: inactive

Results for CCOc1cccc2sc(N(CCN(C)C)C(=O)c3ccc(Br)s3)nc12 ?
D2 ag-1: inactive; D2 PAM-1: inactive; D2 PAM-2: inactive; D2 antagonist: 32.8; D2 ag-2: inactive

Screening data: PubChem BioAssay, National Center for Advancing Translational Sciences (NCATS)
